# The supplement of paper PMC10849652
# Targets with a hit are over-represented here; the source holds about 7,900 in all. About 0.6% of all pairs of compound and target were hits. Values without a mark were called inactive.
# Legend:
# Test in all cases: log2 fold change, soluble protein after heating vs DMSO (PISA); higher = thermal stabilisation; K562 cells, 10 uM, 30 min; active = over 0.2 and 3.5 SD of the protein, either way, in both replicates (recomputed)
# [1] = compound: CC[C@@H]1C(=O)N(C)c2cnc(Nc3ccc(C(=O)NC4CCN(C)CC4)cc3OC)nc2N1C1CCCC1
# Outline: (§1)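 Quantification of soluble protein used TMTpro 16plex LC-MS/MS, with channel sums equalised. Samples were the supernatant after 21,000xg for 90 min of pooled aliquots from K562 cells (2×10^6 cells/mL) treated with 10 μM compound for 30 min, heated for 3 min over 48°C-58°C, and extracted in PBS with 0.5% NP-40 at 4°C. Values, from duplicates, describe thermal stability against control samples on a log2 fold-change scale.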
# volasertib = compound: CC[C@@H]1C(=O)N(C)c2cnc(Nc3ccc(C(=O)N[C@H]4CC[C@H](N5CCN(CC6CC6)CC5)CC4)cc3OC)nc2N1C(C)C [volasertib]
# Outline: as §1
# [2] = compound: CC[C@H](C)N1C=C(C2=C(C=C(C=C21)C3=CN=C(C=C3)N4CCNCC4)C(=O)NCC5=C(C=C(NC5=O)C)C)C
# Outline: as §1
# epoxomicin = compound: CC[C@H](C)[C@@H](C(=O)N[C@@H]([C@@H](C)O)C(=O)N[C@@H](CC(C)C)C(=O)[C@]1(CO1)C)NC(=O)[C@H]([C@@H](C)CC)N(C)C(=O)C [epoxomicin]
# Outline: as §1
# [3] = compound: CCn1c(C(=O)N(C2CC2)C2CC2)cc2c3c(ncn3C)c(Nc3cc(C)n(C)n3)nc21
# Outline: as §1
# [4] = compound: CCn1cc(-c2ccnc3[nH]c(-c4cccc(CN(C)C)c4)cc23)c(-c2ccc(NC(=O)N(C)C)cc2)n1
# Outline: as §1
# [5] = compound: CN(C)CC(=O)Nc1ccc2[nH]c(=O)c3ccccc3c2c1
# Outline: as §1
# rosiglitazone = compound: CN(CCOC1=CC=C(C=C1)C[C@H]2C(=O)NC(=O)S2)C3=CC=CC=N3 (racemic) [rosiglitazone]
# Outline: as §1
# [6] = compound: CN1C2=C(C3=C1C(=O)N(N=C3)CC4=CC(=CC=C4)N)SC(=C2)S(=O)C
# Outline: as §1
# [7] = compound: CN1CCC(CNc2ccc3ncc(-c4cccc(OC(F)(F)F)c4)n3n2)CC1
# Outline: as §1
# UniProt Q9NXE4, sequence (Q9NXE4 whole entry, looked up): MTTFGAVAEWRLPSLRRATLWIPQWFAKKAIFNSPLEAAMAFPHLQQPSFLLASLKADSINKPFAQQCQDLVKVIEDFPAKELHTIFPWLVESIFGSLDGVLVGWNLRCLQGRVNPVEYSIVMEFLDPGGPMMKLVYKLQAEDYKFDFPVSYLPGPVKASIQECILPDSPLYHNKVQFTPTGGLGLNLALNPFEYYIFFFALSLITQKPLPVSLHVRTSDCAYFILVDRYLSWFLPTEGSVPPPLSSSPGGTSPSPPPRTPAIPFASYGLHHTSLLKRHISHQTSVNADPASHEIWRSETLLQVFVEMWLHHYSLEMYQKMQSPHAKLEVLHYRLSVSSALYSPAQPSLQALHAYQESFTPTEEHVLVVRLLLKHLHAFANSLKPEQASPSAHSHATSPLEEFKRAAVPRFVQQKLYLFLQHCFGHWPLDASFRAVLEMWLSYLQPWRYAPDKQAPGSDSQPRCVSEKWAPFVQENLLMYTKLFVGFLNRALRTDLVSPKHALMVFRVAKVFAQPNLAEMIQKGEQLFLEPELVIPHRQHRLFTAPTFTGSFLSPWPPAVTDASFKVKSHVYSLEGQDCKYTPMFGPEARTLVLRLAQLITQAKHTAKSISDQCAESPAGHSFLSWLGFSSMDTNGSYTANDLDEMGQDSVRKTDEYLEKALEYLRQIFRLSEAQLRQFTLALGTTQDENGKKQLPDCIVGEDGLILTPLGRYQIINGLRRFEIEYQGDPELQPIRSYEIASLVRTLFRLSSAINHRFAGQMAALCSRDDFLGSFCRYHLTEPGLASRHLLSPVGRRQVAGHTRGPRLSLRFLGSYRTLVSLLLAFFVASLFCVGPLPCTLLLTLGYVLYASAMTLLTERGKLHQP
# UniProt Q9UDY2, sequence (Q9UDY2 whole entry, looked up): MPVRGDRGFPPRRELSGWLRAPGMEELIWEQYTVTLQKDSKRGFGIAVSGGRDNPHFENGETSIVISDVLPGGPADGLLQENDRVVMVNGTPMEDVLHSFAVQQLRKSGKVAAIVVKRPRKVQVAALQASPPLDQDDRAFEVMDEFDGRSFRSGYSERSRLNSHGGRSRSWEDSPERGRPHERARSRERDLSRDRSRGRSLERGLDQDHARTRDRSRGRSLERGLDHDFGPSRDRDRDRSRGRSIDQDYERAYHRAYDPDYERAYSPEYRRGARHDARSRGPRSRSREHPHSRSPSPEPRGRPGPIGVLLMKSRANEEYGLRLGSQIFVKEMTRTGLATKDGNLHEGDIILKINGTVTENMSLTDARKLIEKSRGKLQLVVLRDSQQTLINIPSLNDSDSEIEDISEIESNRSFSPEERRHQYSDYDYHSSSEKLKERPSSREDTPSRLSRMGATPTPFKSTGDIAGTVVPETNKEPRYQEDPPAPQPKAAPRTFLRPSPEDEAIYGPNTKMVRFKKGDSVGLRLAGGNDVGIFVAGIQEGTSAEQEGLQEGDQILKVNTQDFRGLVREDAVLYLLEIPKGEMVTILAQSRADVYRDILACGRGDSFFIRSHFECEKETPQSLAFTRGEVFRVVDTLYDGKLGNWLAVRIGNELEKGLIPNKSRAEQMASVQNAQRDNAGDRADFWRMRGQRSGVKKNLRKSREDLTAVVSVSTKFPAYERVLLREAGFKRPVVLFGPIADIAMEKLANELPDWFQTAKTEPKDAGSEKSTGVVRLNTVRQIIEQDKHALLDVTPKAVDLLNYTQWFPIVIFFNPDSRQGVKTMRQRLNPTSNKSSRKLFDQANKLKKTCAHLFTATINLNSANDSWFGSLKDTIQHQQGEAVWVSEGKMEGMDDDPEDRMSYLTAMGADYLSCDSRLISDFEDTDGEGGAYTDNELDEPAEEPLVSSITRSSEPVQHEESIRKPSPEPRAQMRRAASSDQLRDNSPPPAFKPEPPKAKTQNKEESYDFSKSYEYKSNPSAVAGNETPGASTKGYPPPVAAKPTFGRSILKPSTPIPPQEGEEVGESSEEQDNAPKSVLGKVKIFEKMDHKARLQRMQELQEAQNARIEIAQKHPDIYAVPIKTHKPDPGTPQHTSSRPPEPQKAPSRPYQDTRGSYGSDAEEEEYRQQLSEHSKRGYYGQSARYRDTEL
# UniProt Q8NEW0, sequence (Q8NEW0 whole entry, looked up): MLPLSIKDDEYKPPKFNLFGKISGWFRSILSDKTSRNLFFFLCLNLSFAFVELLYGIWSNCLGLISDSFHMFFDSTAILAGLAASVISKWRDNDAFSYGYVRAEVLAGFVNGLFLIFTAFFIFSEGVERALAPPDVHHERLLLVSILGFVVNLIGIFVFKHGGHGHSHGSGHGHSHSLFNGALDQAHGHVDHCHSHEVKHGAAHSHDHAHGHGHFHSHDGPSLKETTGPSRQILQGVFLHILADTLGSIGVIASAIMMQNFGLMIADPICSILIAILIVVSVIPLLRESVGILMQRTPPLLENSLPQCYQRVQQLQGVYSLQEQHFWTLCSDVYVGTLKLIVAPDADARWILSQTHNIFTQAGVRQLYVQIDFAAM
# UniProt Q13586, sequence (Q13586 whole entry, looked up): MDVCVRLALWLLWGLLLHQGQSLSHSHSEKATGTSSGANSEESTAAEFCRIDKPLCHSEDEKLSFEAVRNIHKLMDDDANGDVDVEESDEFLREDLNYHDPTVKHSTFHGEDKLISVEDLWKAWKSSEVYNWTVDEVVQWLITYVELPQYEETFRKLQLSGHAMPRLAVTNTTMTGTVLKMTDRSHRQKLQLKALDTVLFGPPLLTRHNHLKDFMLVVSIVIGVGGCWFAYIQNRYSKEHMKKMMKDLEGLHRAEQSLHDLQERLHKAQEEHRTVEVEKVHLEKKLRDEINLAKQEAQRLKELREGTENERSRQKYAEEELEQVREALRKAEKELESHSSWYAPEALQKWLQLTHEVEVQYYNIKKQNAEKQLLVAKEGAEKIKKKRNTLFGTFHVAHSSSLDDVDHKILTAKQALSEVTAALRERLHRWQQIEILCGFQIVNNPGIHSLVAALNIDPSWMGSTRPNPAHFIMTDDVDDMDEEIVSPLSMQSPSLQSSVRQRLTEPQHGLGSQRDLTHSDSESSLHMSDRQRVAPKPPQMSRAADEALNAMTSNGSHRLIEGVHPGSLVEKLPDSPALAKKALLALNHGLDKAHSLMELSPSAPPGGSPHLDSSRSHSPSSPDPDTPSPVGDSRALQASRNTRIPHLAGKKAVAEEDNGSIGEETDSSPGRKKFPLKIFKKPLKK
# UniProt Q9UKI8, sequence (Q9UKI8 whole entry, looked up): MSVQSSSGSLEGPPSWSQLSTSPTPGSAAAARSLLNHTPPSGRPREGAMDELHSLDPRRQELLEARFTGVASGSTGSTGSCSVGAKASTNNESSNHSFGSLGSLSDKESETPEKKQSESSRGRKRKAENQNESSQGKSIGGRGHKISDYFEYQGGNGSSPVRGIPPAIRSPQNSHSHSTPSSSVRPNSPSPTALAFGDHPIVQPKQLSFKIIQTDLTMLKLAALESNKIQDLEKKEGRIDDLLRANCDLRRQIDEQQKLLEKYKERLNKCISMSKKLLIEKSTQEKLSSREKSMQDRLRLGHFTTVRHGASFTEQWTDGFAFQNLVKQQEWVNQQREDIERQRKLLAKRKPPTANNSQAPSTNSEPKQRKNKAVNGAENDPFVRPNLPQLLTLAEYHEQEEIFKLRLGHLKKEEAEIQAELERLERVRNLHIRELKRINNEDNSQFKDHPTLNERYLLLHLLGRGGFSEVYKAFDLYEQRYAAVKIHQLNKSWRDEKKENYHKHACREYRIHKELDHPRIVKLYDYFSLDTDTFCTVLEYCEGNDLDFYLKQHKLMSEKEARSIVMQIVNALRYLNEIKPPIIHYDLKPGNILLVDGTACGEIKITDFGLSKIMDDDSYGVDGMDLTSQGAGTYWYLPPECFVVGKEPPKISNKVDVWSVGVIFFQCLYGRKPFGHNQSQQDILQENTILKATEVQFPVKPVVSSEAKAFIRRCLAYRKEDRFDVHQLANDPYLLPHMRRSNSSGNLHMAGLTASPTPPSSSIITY
# UniProt P02786, sequence (P02786 whole entry, looked up): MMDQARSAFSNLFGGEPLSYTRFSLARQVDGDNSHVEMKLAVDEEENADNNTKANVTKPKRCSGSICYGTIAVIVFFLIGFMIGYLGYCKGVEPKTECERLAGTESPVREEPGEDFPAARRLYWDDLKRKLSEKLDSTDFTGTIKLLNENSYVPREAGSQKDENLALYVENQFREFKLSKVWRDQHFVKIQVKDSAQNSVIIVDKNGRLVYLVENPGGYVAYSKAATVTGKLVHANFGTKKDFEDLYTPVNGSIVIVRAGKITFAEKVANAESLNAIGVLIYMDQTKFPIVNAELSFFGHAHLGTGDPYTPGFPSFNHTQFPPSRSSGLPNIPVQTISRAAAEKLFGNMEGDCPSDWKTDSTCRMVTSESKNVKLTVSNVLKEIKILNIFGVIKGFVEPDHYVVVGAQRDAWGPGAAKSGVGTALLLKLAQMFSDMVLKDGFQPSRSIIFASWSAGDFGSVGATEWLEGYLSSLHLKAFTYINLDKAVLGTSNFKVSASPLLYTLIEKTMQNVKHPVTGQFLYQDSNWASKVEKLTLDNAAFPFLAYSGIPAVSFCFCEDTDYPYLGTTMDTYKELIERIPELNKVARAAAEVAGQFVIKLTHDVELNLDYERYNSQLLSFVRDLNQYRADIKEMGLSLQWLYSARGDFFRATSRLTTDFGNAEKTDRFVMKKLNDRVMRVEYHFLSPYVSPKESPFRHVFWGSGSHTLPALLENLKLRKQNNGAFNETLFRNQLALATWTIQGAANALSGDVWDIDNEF
# UniProt Q8WVK2, sequence (Q8WVK2 whole entry, looked up): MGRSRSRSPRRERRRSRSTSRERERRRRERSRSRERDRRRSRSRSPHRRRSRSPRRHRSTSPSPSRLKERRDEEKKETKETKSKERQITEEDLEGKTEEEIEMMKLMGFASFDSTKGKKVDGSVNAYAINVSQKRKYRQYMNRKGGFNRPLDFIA
# UniProt O95772, sequence (O95772 whole entry, looked up): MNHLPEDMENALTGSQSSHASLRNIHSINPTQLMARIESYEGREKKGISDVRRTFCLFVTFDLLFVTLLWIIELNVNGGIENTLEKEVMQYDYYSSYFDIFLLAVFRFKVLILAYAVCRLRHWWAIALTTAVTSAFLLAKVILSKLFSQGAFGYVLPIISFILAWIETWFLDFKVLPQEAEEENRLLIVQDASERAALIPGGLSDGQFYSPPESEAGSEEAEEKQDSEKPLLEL
Target,log2 fold change [1],log2 fold change (volasertib),log2 fold change [2],log2 fold change (epoxomicin),log2 fold change [3],log2 fold change [4],log2 fold change [5],log2 fold change (rosiglitazone),log2 fold change [6],log2 fold change [7]
TLK1 (UniProt Q9UKI8),0.017,-0.088,0.02,-0.018,0.01,-0.054,0.033,0.026,-0.086,-0.037
SRSF7 (UniProt Q16629),0.18,0.215,-0.039,-0.171,0.03,0.181,-0.085,-0.172,0.218,0.175
SUPT5H (UniProt O00267),-0.018,-0.224 (active),0.084,0.062,-0.054,-0.065,0.056,0.057,-0.056,-0.117
SNRNP27 (UniProt Q8WVK2),0.029,0.014,-0.08,0.01,0.051,0.038,0.005,-0.027,0.051,-0.032
SPINDOC (UniProt Q9BUA3),-0.131,-0.178,-0.243,0.071,-0.094,0.105,0.074,-0.041,-0.222,-0.02
SULT1A1 (UniProt P50225),-0.159,-0.445 (active),0.091,0.026,-0.056,-0.106,0.105,0.025,0.072,-0.208
TJP2 isoform 7 (UniProt Q9UDY2),-0.128,-0.298,-0.018,0.01,-0.041,-0.083,0.015,0.07,-0.021,-0.094
TIMM21 (UniProt Q9BVV7),-0.133,-0.286 (active),0.034,-0.041,0.029,-0.028,-0.025,0.05,-0.044,-0.227
TIMM44 (UniProt O43615),-0.412 (active),-0.57 (active),-0.004,0.057,-0.006,-0.091,0.012,0.036,-0.056,-0.886 (active)
SYF2 (UniProt O95926),0.196,0.174,-0.096,0.129,-0.01,0.068,-0.044,-0.017,0.039,0.187
SPTBN4 (UniProt Q9H254),0.051,-0.293,-0.025,-0.018,-0.065,-0.1,0.171,0.017,0.011,0.153
SPG11 (UniProt Q96JI7),0.155,-0.294,0.017,-0.085,0.019,0.141,-0.216,-0.045,0.367,-1.24 (active)
STAT6 (UniProt P42226),-0.196,-0.594 (active),-0.02,-0.074,-0.033,0.1,0.093,0.038,0.018,-0.11
SNX11 (UniProt Q9Y5W9),-0.167,-0.324,0.066,-0.031,-0.097,-0.022,-0.024,-0.007,0.167,-0.646 (active)
SMPD4 isoform 4 (UniProt Q9NXE4),-0.067,-0.076,0.068,-0.008,-0.049,-0.081,0.036,0.075,-0.075,-0.32 (active)
SLC30A10 (UniProt Q6XR72),0,-0.052,-0.052,0.045,0.023,-0.244,-0.028,0.039,-0.087,0.044
SLC30A7 (UniProt Q8NEW0),0.016,-0.074,-0.041,-0.034,-0.007,0.032,0.014,0.053,-0.05,0.091
TFRC (UniProt P02786),-0.589 (active),-0.417 (active),-0.035,-0.009,0.051,-0.005,0.004,-0.007,-0.033,-0.289 (active)
TBK1 (UniProt Q9UHD2),-0.093,-0.232,0.055,0.019,0.002,0.023,-0.033,0.076,0.172,-0.152
TARBP1 (UniProt Q13395),-0.022,-0.337 (active),-0.107,0.121,0.018,0.077,-0.012,0.013,0.001,-0.027
STARD3NL (UniProt O95772),0.037,-0.022,-0.036,-0.085,0.007,-0.014,-0.068,0.014,-0.058,-0.371 (active)
THADA (UniProt Q6YHU6),-0.003,-0.017,0.011,-0.007,0,0.057,0.051,0.076,-0.019,-0.146
TERF2IP (UniProt Q9NYB0),-0.038,-0.205,0.001,0.081,0.02,0.01,0.045,0.016,0.026,-0.039
SRSF6 (UniProt Q13247),0.011,0.174,0.116,-0.181,-0.004,0.028,-0.08,-0.043,0.207,0.315
TFB2M (UniProt Q9H5Q4),-0.096,-0.326 (active),0.049,0.071,0,-0.002,0.031,0.042,-0.049,-0.179
SPAST (UniProt Q9UBP0),-0.128,-0.242,0.107,0.021,-0.077,0.035,0.079,0.048,-0.046,-0.043
TFR2 (UniProt Q9UP52),-0.483 (active),-0.382 (active),-0.045,0.01,0.037,0.038,-0.035,-0.007,-0.003,-0.22
STARD7 (UniProt Q9NQZ5),-0.07,-0.032,0.007,0.024,0.037,-0.123,0.012,0.055,0.012,-0.158
STIM1 (UniProt Q13586),-0.116,-0.206,0.025,0.028,0.004,0.023,0.007,0.037,-0.047,-0.195
TAX1BP1 (UniProt Q86VP1),-0.144,-0.298 (active),-0.081,-0.027,0.055,-0.067,0,-0.011,-0.001,0.003
